# Laboratory results reported in PubChem BioAssay AID894 (National Center for Advancing Translational Sciences (NCATS), 2007).
# The campaign covered roughly 150,000 compounds. About 6,500 (4.3%) were called active. Inconclusive results (about 12%) are left out. Shown is part of a subset that was picked to be rich in actives. Values without a mark were called inactive. Calls come from the whole dose curve; as a rule, active = well fitted inhibition curve with a large enough effect (not every such curve was filed as active); inconclusive = small, poorly fitted or top-dose-only effect, or another doubt; inactive = no such curve, though single readings can be large or run the other way.
# Target: 15-hydroxyprostaglandin dehydrogenase [NAD(+)] (Homo sapiens) (UniProt P15428)
# Sequence (P15428 whole entry, looked up): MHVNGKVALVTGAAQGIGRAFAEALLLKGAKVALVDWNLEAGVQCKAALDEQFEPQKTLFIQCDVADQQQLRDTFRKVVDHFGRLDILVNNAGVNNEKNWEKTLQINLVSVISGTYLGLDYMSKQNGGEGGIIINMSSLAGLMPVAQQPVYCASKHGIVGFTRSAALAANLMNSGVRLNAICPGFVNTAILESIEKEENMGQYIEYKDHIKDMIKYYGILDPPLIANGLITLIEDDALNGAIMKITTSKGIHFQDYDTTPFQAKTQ
# Assay: qHTS Assay for Inhibitors of HPGD (15-Hydroxyprostaglandin Dehydrogenase)
# Conditions: purified HPGD, NADH fluorescence kinetic, PGE2 substrate; activity change, negative = inhibition: hits give low values
# Outline: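 NADH formation kinetics: reaction with 30 uM PGE2 and 1 mM NAD+ (final), 20 nM enzyme, Tris-HCl pH 8 with Tween 20, after 15 min compound preincubation at room temperature. Fluorescence change, last versus first of five reads.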
# % is set by controls: 0 for no effect and ±100 for the full control effect; potency is the fitted concentration of half-maximal effect.
SMILES,"activity change, negative = inhibition",Potency
Cc1ccc(C(=O)Nc2c(C#N)c(C)c(C)n2Cc2ccccc2)cc1,-7.72%,
O=C1OC(OC(=O)c2ccccc2Br)C(N2CCOCC2)=C1Cl (centres undefined),-15.3%,
COc1ccc(N(C(=O)c2ccc(C)cc2)S(=O)(=O)c2cccs2)cc1,-10%,
CCC(C)(C(=O)Nc1ccccc1C)N(C(=O)CNC(C)=O)c1ccc(C)cc1 (centres undefined),1.96%,
c1coc(-c2nc3nc4ccccc4n3nc2-c2ccco2)c1,-14.3%,
CC(=O)NC1C(OCc2ccccc2)OC(COC(C)=O)C(OC(C)=O)C1OC(C)=O (centres undefined),-0.385%,
CC(C)(C)NC(=O)C(=O)NCc1ccncc1,-2.72%,
CN1CCN(c2ccc(S(=O)(=O)N3CCCCC3)cc2NC(=O)Cc2ccccc2F)CC1,3.83%,
CC/C=C\C/C=C\C/C=C\C/C=C\C/C=C\C/C=C\CCC(=O)NCCc1ccc(O)c(O)c1,-14.7%,
COc1ccc(C(=O)CSc2n[nH]c(N)n2)cc1,-10.7%,
O=C(NCc1ccco1)c1cc2sccc2n1Cc1ccc(F)cc1,,17.8 µM (active)
Cc1ccc(C(=O)NC(C)c2ccccc2)cc1Br (centres undefined),-29.6%,
CCc1c(C)n([O-])c2c([n+]1=O)CCCCC2,-4.11%,
Cc1ccc(C2CC(=O)NC(SCC(=O)OCc3ccccc3)=C2C#N)o1 (centres undefined),-25.8%,
Cc1nn(Cc2ccccc2)c(C)c1C(=O)NCCN1C(=O)S/C(=C\c2ccc(F)cc2)C1=O,-19.6%,
Cc1ccc(F)cc1NC(=O)c1ccc2c(c1)OCO2,,20 µM (active)
CN(Cc1ccccc1)C(=O)CCc1ccccc1,-14.5%,
COC(=O)c1cc(C(=O)OC)cc(N2C(=O)CC(N3CCN(c4ccccc4)CC3)C2=O)c1 (centres undefined),-19.8%,
CCOC(=O)c1sc(=S)n2c1[nH]c(=O)c1ccc(C(=O)OC)cc12,,8.91 µM (active)
CC(C)NS(=O)(=O)c1ccc(OCC(=O)Nc2ccc3c(c2)OCCO3)cc1,0.139%,

SMILES,"activity change, negative = inhibition",Potency
O=c1[nH]n(-c2cccc(Cl)c2)c2ncccc12,,6.31 µM (active)
Nc1ccc(Oc2ccc(Cl)cc2)cc1,-8.65%,
Cc1c(Br)cc(C(=O)N2CCCCCC2)c(C)c1C,,14.1 µM (active)
O=C(Cc1cc(=O)[nH][nH]1)N/N=C/c1ccccc1[N+](=O)[O-],-14.9%,
NC1=C([N+](=O)[O-])C(c2ccccc2)C2=C(CCCC2=O)O1 (centres undefined),,20 µM (active)
CC1=C2[C@@H](O)[C@H]([C@@H](C)C(=O)NCCC(C)C)CC[C@@]2(C)C=CC1=O,-7.81%,
O=C(CCn1c(SCC(=O)c2ccccc2)nc2ccccc2c1=O)NCc1ccc(F)cc1,-4.59%,
CN(C)c1cc2c(Nc3ccc4c(cnn4Cc4ccccc4)c3)ncnc2cn1,,12.6 µM (active)
C#CCCCc1nc2ccccc2c(=O)n1N,-10.2%,
Cc1ccc(C(C)NC(=O)Cn2nc(C)c([N+](=O)[O-])c2C)cc1 (centres undefined),-5.59%,
CN(C)S(=O)(=O)c1ccc(N2CCCC2=O)c([N+](=O)[O-])c1,-7.1%,
O=C(CCCCCNC(=O)c1ccccc1)N/N=C/c1ccccc1,-2.21%,
Cc1ccc(-c2c(C)n([O-])c3c([n+]2=O)CCC3)cc1,-24.7%,
S=c1[nH]nc(CSCc2ccc(Cl)cc2Cl)n1-c1ccccc1,,3.16 µM (active)
COCCNc1cc(NCCOC)c([N+](=O)[O-])cc1[N+](=O)[O-],-9.02%,
O=C(/C=C/c1cccc([N+](=O)[O-])c1)NCCSCc1ccco1,,25.1 µM (active)
C/C(=N/NS(=O)(=O)c1ccccc1)c1ccc(NC(=O)C(F)(F)F)cc1,-4.99%,
Cc1ccc(CC2S/C(=C(/C#N)C(=O)N3CCOCC3)N(c3ccccc3)C2=O)cc1 (centres undefined),-13.9%,
Cc1ccc(C(=O)/C=C/Nc2ccc(S(=O)(=O)Nc3onc(C)c3C)cc2)cc1,-26.4%,
O=C1C=C(c2ccccc2)CCC1,-3.18%,

SMILES,"activity change, negative = inhibition",Potency
CC(=O)Nc1ccc(C(=O)OCC(=O)Nc2ccc([N+](=O)[O-])cc2C(F)(F)F)cc1,-4.2%,
CCn1nc(C)c(/C=N/NC(=O)Cc2ccc(Cl)cc2)c1C,-9.17%,
O=C(NCc1ccco1)O[C@@H]1C(=O)c2cc(Br)ccc2O[C@H]1c1ccc2c(c1)OCO2,-7.84%,
COc1cc(OC)c(-n2c(C)cc(C=O)c2C)cc1Cl,,3.55 µM (active)
COc1ccc(O[C@H]2C=C[C@@H](c3ccccc3)O[C@@H]2CO/N=C/C[C@@H]2C=C[C@H](OC(C)=O)[C@@H](COC(C)=O)O2)cc1,-8.59%,
COc1ccc(-n2c(C)cc(C(=O)CN3C(=O)NC4(CCc5ccccc54)C3=O)c2C)cc1 (centres undefined),-8.92%,
O=C(CSc1nnc(-c2cccs2)n1-c1ccccc1)NCc1ccco1,-2.44%,
CC(C)(C)C1CCC(=NNC(=O)c2cc(-c3ccccc3)n[nH]2)CC1 (centres undefined),-7.88%,
COC1=CCC2([N+](=O)[O-])CN(CC(=O)O)CC1([N+](=O)[O-])C2 (centres undefined),-5.2%,
CC1CCCCN1S(=O)(=O)c1ccc(S(=O)(=O)N(CC(=O)Nc2ccccc2)Cc2cccs2)cc1 (centres undefined),-10.3%,
O=C(C/C(=N\NC(=O)c1ccccc1Br)C(F)(F)F)c1cccs1,-18.1%,
CCN(C(=O)COC(=O)c1c(NC(C)=O)sc(C)c1C)C1CCS(=O)(=O)C1 (centres undefined),-23.1%,
CCc1c(C)nc(N2CCN(Cc3ccccc3)CC2)[nH]c1=O,-6.13%,
COC(=O)Cc1ccc(OCC(=O)Nc2ccc(OC(F)(F)F)cc2)cc1,-9.9%,
COC(=O)c1onc(-c2c(OC)cc(OC)cc2OC)c1C(=O)OC,-3.93%,
O=[N+]([O-])c1ccccc1/C=N/n1c(COc2ccccc2)n[nH]c1=S,,7.08 µM (active)
O=C(COC(=O)[C@H](Cc1ccccc1)NC(=O)c1cccs1)Nc1cc(F)ccc1F,2.87%,
Cc1cc(OCCCC(=O)NCCN2C(=O)S/C(=C\c3cccnc3)C2=O)ccc1Cl,-5.63%,
CCOC(=O)C1=C(C)OC(N)=C(C#N)C1c1cncc(-c2ccc(F)cc2)c1 (centres undefined),-9.79%,
